The values that follow come from the antibiotic and cytotoxicity screens of Wong et al. (2023).

In all, about 39,000 compounds went through this assay and about 1,500 (3.8%) were called active. This is one part of a sample in which actives are shown more often than they occur.

The test system of this assay is HSkMC (human skeletal muscle cells). Nature of the assay: cytotoxicity call (relative viability < 0.9). The following applies: 10 µM.
Consider `Cc1noc(C)c1S(=O)(=O)Nc1cccc2c1O[C@@H](CN(C)Cc1ccc3c(c1)OCO3)[C@@H](C)CN([C@@H](C)CO)C2=O`, for which the cytotoxicity call was “inactive”.

As to `CCc1c(Cl)c(O)c(Cl)c(O)c1C(=O)O[C@H]1[C@H](O)[C@H](OC)[C@H](OC/C2=C\C=C\C[C@H](O)/C(C)=C/[C@H](CC)[C@@H](O[C@@H]3OC(C)(C)[C@@H](OC(=O)C(C)C)[C@H](O)[C@@H]3O)/C(C)=C/C(C)=C/C[C@@H]([C@@H](C)O)OC2=O)O[C@@H]1C`, the cytotoxicity call is “active”. Then `Cc1ccc(-c2csc(-c3ccc(C(F)(F)F)cc3)n2)cc1`, with “inactive”. Then `CO[C@@H](CN(C)S(=O)(=O)c1cccc(Cl)c1)[C@@H](C)CN([C@H](C)CO)S(=O)(=O)c1ccc(Cl)cc1`, with “inactive”; and `Cc1onc(-c2ccccc2)c1C(=O)NC1C(=O)N2C1SC(C)(C)C2C(=O)[O-].[Na+]` (stereo not given), with “inactive”.

On to `C[C@@H]1CN([C@@H](C)CO)C(=O)c2cc(NS(=O)(=O)c3ccc(Cl)cc3)ccc2O[C@@H](C)CCCCO[C@H]1CN(C)C(=O)C1CCCCC1`, for which the cytotoxicity call is “inactive”. In the case of `CC(C)NC(=O)Nc1ccc2c(c1)CC(=O)N([C@H](C)CO)C[C@@H](C)[C@H](CN(C)S(=O)(=O)c1ccc(Cl)cc1)O2` it was “inactive”; in that of `O=C1N(Cc2ccccc2)Cc2ccccc2C[C@]12N=C(c1ccc(OCCCO)cc1)O[C@@H]2c1ccccc1`, “inactive”; in that of `C[C@@H]1CCCCO[C@@H](CN(C)CC2CCCCC2)[C@H](C)CN([C@H](C)CO)C(=O)c2cc(NC(=O)CCC(F)(F)F)ccc2O1`, “inactive”. In the case of `C[C@H]1CCCCO[C@@H](CN(C)C(=O)Nc2ccc3c(c2)OCO3)[C@@H](C)CN([C@@H](C)CO)C(=O)c2cc(NC(=O)c3ccccc3)ccc2O1` it was “inactive”. On to `COCCNC(=O)C[C@H]1CC[C@H]2[C@@H](COc3ccc(NC(=O)Nc4cccc(F)c4)cc3C(=O)N2C)O1`, for which the cytotoxicity call is “inactive”. Then `C[C@@H]1CN([C@H](C)CO)C(=O)c2cccc(NC(=O)Nc3ccc(C(F)(F)F)cc3)c2O[C@@H]1CN(C)Cc1ccc(-c2ccccc2)cc1`, with “active”; and `C[C@@H]1CCCCO[C@H](CN(C)C(=O)NC2CCCCC2)[C@H](C)CN([C@H](C)CO)C(=O)c2cc(NC(=O)c3ccncc3)ccc2O1`, with “inactive”; and `CCCC#Cc1ccc2c(c1)O[C@@H](CN(C)Cc1ccc3c(c1)OCO3)[C@@H](C)CN([C@@H](C)CO)S2(=O)=O`, with “inactive”.

As to `CC(C)NC(=O)Nc1ccc2c(c1)CC(=O)N([C@H](C)CO)C[C@@H](C)[C@@H](CN(C)Cc1ccc(Oc3ccccc3)cc1)O2`, the cytotoxicity call is “active”.

Take `CC(C)NC(=O)N(C)C[C@H]1OCCCC[C@@H](C)Oc2ccc(NC(=O)Nc3ccc(C(F)(F)F)cc3)cc2C(=O)N([C@@H](C)CO)C[C@H]1C`: the cytotoxicity call was “inactive”.

On to `C[C@@H]1CN([C@@H](C)CO)C(=O)c2cc(NC(=O)Nc3ccc(C(F)(F)F)cc3)ccc2O[C@@H]1CN(C)Cc1ccc2c(c1)OCO2`, for which the cytotoxicity call was “active”. In the case of `COc1ccc2c3c([nH]c2c1)[C@@H](CO)N(CC1CCCCC1)C[C@]13CN(C1)C(=O)Nc1cccc(c1)F` it was “inactive”. In the case of `C[C@@H]1CN([C@H](C)CO)C(=O)CCCn2cc(nn2)CO[C@H]1CN(C)C(=O)Nc1ccnc(N2CCOCC2)c1` it was “inactive”; in that of `COc1cccc2c1C(=O)c1c(O)c3c(c(O)c1C2=O)C[C@@](O)(C(=O)CO)C[C@@H]3O[C@H]1C[C@H](N)[C@H](O)[C@H](C)O1`, “active”.

For the molecule `C[C@@H]1CCCCO[C@@H](CN(C)C(=O)C2CCCCC2)[C@@H](C)CN([C@@H](C)CO)C(=O)c2cc(NC(=O)C3CCCCC3)ccc2O1`, the cytotoxicity call was “inactive”.

As to `CCCC#Cc1cnc2c(c1)C(=O)N([C@H](C)CO)C[C@H](C)[C@H](CN(C)S(=O)(=O)c1cn(C)cn1)O2`, the cytotoxicity call is “inactive”.

Regarding `C[C@H]1CN([C@@H](C)CO)C(=O)c2cc(NS(=O)(=O)c3ccccc3)ccc2O[C@H]1CN(C)Cc1ccc(Oc2ccccc2)cc1`, the cytotoxicity call is “inactive”. Regarding `COc1ccc(S(=O)(=O)Nc2ccc3c(c2)CC(=O)N([C@H](C)CO)C[C@@H](C)[C@@H](CN(C)C)O3)cc1`, the cytotoxicity call was “inactive”. In the case of `COc1ccc(S(=O)(=O)N[C@H]2C=C[C@H](CC(=O)NCCc3ccncc3)O[C@H]2CO)cc1` it was “inactive”. Then `CCCCCCCCCCCCCCCC[N+](C)(C)C`, with “active”; and `CC(C)NC(=O)N(C)C[C@@H]1Oc2ccc(NS(=O)(=O)c3ccccc3)cc2C(=O)N([C@H](C)CO)C[C@@H]1C`, with “inactive”; and `NCCCCCNC(=O)[C@H]1C[C@H]2C(=O)NCC(=O)N2[C@H]1c1cccc(OCCO)c1`, with “inactive”. In the case of `C[C@H](CO)N1C[C@H](C)[C@@H](CN(C)C(=O)CN(C)C)Oc2cc(-c3cncnc3)ccc2S1(=O)=O` it was “inactive”; in that of `C[C@@H]1CN([C@H](C)CO)C(=O)Cc2cc(NC(=O)Nc3ccc(C(F)(F)F)cc3)ccc2O[C@H]1CN(C)C(=O)Nc1ccc(C(F)(F)F)cc1`, “active”. In the case of `C[C@@H]1CN([C@H](C)CO)C(=O)c2cccc(NC(=O)Nc3ccc(C(F)(F)F)cc3)c2O[C@H]1CN(C)Cc1ccc(-c2ccccc2)cc1`, the cytotoxicity call was “inactive”. In the case of `C[C@H]1CCCCO[C@H](CN(C)Cc2ccc(C(F)(F)F)cc2)[C@@H](C)CN([C@@H](C)CO)C(=O)c2cc(NC(=O)C3CCCCC3)ccc2O1` it was “inactive”.

For `C[C@H](CO)N1C[C@H](C)[C@@H](CN(C)Cc2ccc(Oc3ccccc3)cc2)Oc2ccc(NC(=O)Nc3ccccc3)cc2CC1=O`, the cytotoxicity call is “inactive”. Then `COc1cccc(C#Cc2cnc3c(c2)C(=O)N([C@@H](C)CO)C[C@H](C)[C@@H](CN(C)C(=O)C2CCC2)O3)c1`, with “inactive”; and `C[C@@H]1CN([C@H](C)CO)S(=O)(=O)c2ccc(C#Cc3ccccn3)cc2O[C@H]1CN(C)Cc1ccccc1`, with “inactive”. Turning to `Cc1ccc(S[C@]2(C(=O)NCc3ccccc3)CC(=O)N(Cc3cc(C(F)(F)F)cc(C(F)(F)F)c3)[C@@H]2c2ccc(CO)cc2)cc1`, the cytotoxicity call is “inactive”.

`C[C@H]1CC=CC[C@H](c2ccc3c(c2)OCO3)NC(=O)[C@@H](Cc2ccccc2)N(C)C(=O)c2ccccc2O1`: the cytotoxicity call is “active”. Then `C[C@@H]1CCCCO[C@@H](CN(C)S(=O)(=O)c2cccs2)[C@@H](C)CN([C@@H](C)CO)C(=O)c2cc(NC(=O)Nc3ccccc3)ccc2O1`, with “inactive”.

As for `C[C@H]1CN([C@@H](C)CO)S(=O)(=O)c2ccc(Br)cc2O[C@@H]1CN(C)Cc1cccc(F)c1`, the cytotoxicity call is “inactive”. For the molecule `COCC#Cc1cnc2c(c1)C(=O)N([C@@H](C)CO)C[C@@H](C)[C@@H](CN(C)C(C)=O)O2`, the cytotoxicity call is “inactive”. `CCc1ccc(NC(=O)C2CCN(S(=O)(=O)c3c(C)[nH]c(=O)[nH]c3=O)CC2)cc1`: the cytotoxicity call was “inactive”. In the case of `C[C@@H]1CCCCO[C@@H](CN(C)C(=O)C2CCCCC2)[C@@H](C)CN([C@@H](C)CO)C(=O)c2cc(NC(=O)CCC(F)(F)F)ccc2O1`, the cytotoxicity call was “inactive”.

Consider `CCCCCCCCCCCCCCCCOCCCOP(=O)(O)CO[C@H](CO)Cn1ccc(N)nc1=O`, for which the cytotoxicity call was “inactive”. Then `C[C@@H]1CN([C@H](C)CO)C(=O)c2cc(NC(=O)Cn3cnnn3)ccc2O[C@H]1CN(C)C(=O)Nc1ccc2c(c1)OCO2`, with “inactive”; and `CN1C(=O)c2cc(NC(=O)Cc3cccs3)ccc2OC[C@H]2O[C@H](CC(=O)NCCCN3CCOCC3)CC[C@@H]21`, with “inactive”; and `C[N+](C)(CCOc1ccccc1)Cc1ccccc1.O=C([O-])c1cc2ccccc2cc1O`, with “inactive”. Take `C[C@@H]1CN([C@H](C)CO)C(=O)c2cc(NC(=O)Nc3ccccc3)ccc2O[C@H]1CN(C)Cc1ccc(Cl)c(Cl)c1`: the cytotoxicity call was “inactive”.

In the case of `O=C(N[C@H]1CC=CC[C@H](CC(=O)N(CCO)Cc2ccccc2)C(=O)NCC(c2ccccc2)OC1=O)OCC1c2ccccc2-c2ccccc21` (stereo not given in full), the cytotoxicity call was “inactive”. In the case of `O=C(O)C[C@@H]1CC[C@H]2[C@@H](COC[C@H](O)CN2S(=O)(=O)c2ccc(F)cc2)O1` it was “inactive”; in that of `Cc1noc(C)c1S(=O)(=O)Nc1ccc2c(c1)C(=O)N([C@@H](C)CO)C[C@H](C)[C@H](CN(C)Cc1ccc(Cl)c(Cl)c1)OCCCC[C@@H](C)O2`, “inactive”. In the case of `COC1(NC(=O)C(C(=O)[O-])c2ccc(O)cc2)C(=O)N2C(C(=O)[O-])=C(CSc3nnnn3C)COC21.[Na+].[Na+]` (stereo not given) it was “inactive”; in that of `CCS(=O)(=O)N1C[C@]2(CN(C2)C(=O)c2ccc3c(c2)OCO3)c2c(n(c3cc(ccc23)OC)C)[C@@H]1CO`, “inactive”; in that of `CO[C@H]1CN(C)C(=O)c2cc(NS(=O)(=O)c3cn(C)cn3)ccc2OC[C@@H](C)N(Cc2cccc(F)c2)C[C@H]1C`, “inactive”. In the case of `C[C@H]1CN([C@@H](C)CO)C(=O)c2cc(NC(=O)Nc3ccc(C(F)(F)F)cc3)ccc2O[C@H]1CN(C)S(=O)(=O)c1ccc(Cl)cc1` it was “inactive”.

As to `C[C@@H]1CN([C@H](C)CO)C(=O)c2cc(NS(=O)(=O)c3ccccc3)ccc2O[C@@H]1CN(C)S(C)(=O)=O`, the cytotoxicity call is “inactive”.

Consider `C[C@@H]1CN([C@H](C)CO)C(=O)Cc2cc(NC(=O)Nc3ccccc3)ccc2O[C@@H]1CN(C)C(=O)Nc1cccc2ccccc12`, for which the cytotoxicity call is “inactive”. Regarding `Cl.Cl.O=C1c2c(O)ccc(O)c2C(=O)c2c(NCCNCCO)ccc(NCCNCCO)c21`, the cytotoxicity call is “active”. In the case of `C[C@@H]1CN([C@@H](C)CO)C(=O)c2cc(NS(C)(=O)=O)ccc2O[C@@H]1CN(C)S(=O)(=O)c1ccc(Cl)cc1` it was “inactive”; in that of `CCCNC(=O)N1C[C@@H](C)[C@@H](OC)CN(C)C(=O)c2ccc(NS(=O)(=O)CC(F)(F)F)cc2OC[C@@H]1C`, “inactive”; in that of `C[C@H]1CN([C@@H](C)CO)C(=O)c2cccc(NC(=O)Nc3ccc(C(F)(F)F)cc3)c2O[C@@H]1CN(C)Cc1ccc(Cl)c(Cl)c1`, “active”. In the case of `CCN(CC)CCOc1ccc(Nc2ncc3cc(-c4c(Cl)cccc4Cl)c(=O)n(C)c3n2)cc1` it was “active”.

`C[C@@H]1CN([C@@H](C)CO)S(=O)(=O)c2ccc(C#Cc3ccccc3F)cc2O[C@@H]1CN(C)C(=O)Cc1cccnc1`: the cytotoxicity call is “inactive”. Turning to `COc1ccc(CN(C)C[C@H]2OCCCC[C@H](C)Oc3ccc(NC(=O)Nc4cccc5ccccc45)cc3C(=O)N([C@@H](C)CO)C[C@@H]2C)cc1`, the cytotoxicity call is “inactive”. For `Cc1ccc(S(=O)(=O)Nc2ccc3c(c2)CC(=O)N([C@H](C)CO)C[C@H](C)[C@H](CN(C)Cc2ccc(Oc4ccccc4)cc2)O3)cc1`, the cytotoxicity call was “inactive”. Then `C[C@H]1CN([C@@H](C)CO)C(=O)Cc2cc(NC(=O)Nc3ccc(C(F)(F)F)cc3)ccc2O[C@@H]1CN(C)CC1CCCCC1`, with “active”. In the case of `COc1ccc(C#Cc2cccc(-c3nc(C(=O)N[C@@H]4CCN(Cc5ccccc5)C4)cc4c3[C@H](CCO)N(S(=O)C(C)(C)C)C4)c2)cc1OC` (stereo not given in full) it was “inactive”. On to `Cc1ccccc1S(=O)(=O)N(C)C[C@@H]1Oc2ccc(NC(=O)Nc3ccc(Cl)c(Cl)c3)cc2CC(=O)N([C@@H](C)CO)C[C@@H]1C`, for which the cytotoxicity call is “active”. For the molecule `COc1ccc(CN(C)C[C@@H]2OCCCC[C@@H](C)Oc3ccc(NC(=O)Nc4ccc(C(F)(F)F)cc4)cc3C(=O)N([C@@H](C)CO)C[C@@H]2C)cc1`, the cytotoxicity call was “active”. In the case of `Cc1ccc(S(=O)(=O)N(C)C[C@H]2Oc3ccc(NC(=O)Nc4cccc5ccccc45)cc3C(=O)N([C@H](C)CO)C[C@@H]2C)cc1` it was “inactive”; in that of `C[C@@H]1CCCCO[C@H](CN(C)Cc2ccc(C(=O)O)cc2)[C@H](C)CN([C@H](C)CO)C(=O)c2cc(NC(=O)Nc3cccc4ccccc34)ccc2O1`, “inactive”.
